Source: PubChem BioAssay
Active and inactive are the calls of the source. Unless noted, no rule for the calls is given here.

How the values were obtained:
[1] = compound effects on lung adenocarcinoma cell viability – A549, calcein-AM fluorescence, 48 h, basal, profiling panel (AID 1162); details: higher = more signal; also: test concentration not given here
[2] = compound effects on differentiated 3T3-L1 adipocyte viability – cell-based, 3T3-L1 adipocytes, calcein-AM fluorescence, 48 h, basal, profiling panel (AID 1163); details: 3T3-L1 adipocytes viability, higher = more signal; also: test concentration not given here
[3] = compound effects on hepatocellular carcinoma cell viability – HepG2, calcein-AM fluorescence, 48 h, basal, profiling panel (AID 1164); details: higher = more signal; also: test concentration not given here
[4] = compound effects on multiple myeloma cell viability – MM1S, calcein-AM fluorescence, 48 h, basal, profiling panel (AID 1165); details: higher = more signal;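 also: viability of MM1S multiple myeloma cells under basal unstimulated conditions; test concentration not given here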
[5] = calcein-AM signal in unstimulated myeloma cells – cell-based, calcein-AM fluorescence, 48 h, PK04 Diversity Set, profiling panel (AID 1166); details: RPMI8226 myeloma viability, higher = more signal;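 also: cells grown under basal conditions without added stimulus; test concentration not given here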
[6] = JC-1 mitochondrial signal, unstimulated HepG2 cells – cell-based, JC-1 fluorescence, 24 h, 100 nL compound, profiling panel (AID 1167); details: HepG2 mitochondrial potential, higher = more signal; also: test concentration not given here
[7] = JC-1 mitochondrial signal, unstimulated adipocytes – cell-based, JC-1 fluorescence, 3T3-L1 adipocytes, 24 h, 100 nL compound, profiling panel (AID 1168); details: JC-1 mitochondrial fluorescence, higher = more signal, called active from +8 up or from −8 down; also: test concentration not given here
[8] = JC-1 mitochondrial signal, unstimulated myeloma cells – cell-based, JC-1 fluorescence, RPMI8226, 24 h, 100 nL compound, profiling panel (AID 1169); details: JC-1 mitochondrial potential fluorescence, higher = more signal; also: test concentration not given here
[9] = JC-1 mitochondrial signal, unstimulated MM1S myeloma – cell-based, JC-1 fluorescence, 24 h, 100 nL compound, profiling panel (AID 1170); details: MM1S mitochondrial potential, higher = more signal; also: test concentration not given here
[10] = resazurin metabolic signal in A549 cells – cell-based, resazurin fluorescence, 24 h, PK04 Diversity Set, profiling panel (AID 1171); details: A549 viability, higher = more signal, called active from +8 up or from −8 down; also: test concentration not given here
[11] = resazurin metabolic signal in HepG2 cells – cell-based, resazurin fluorescence, 24 h, PK04 Diversity Set, profiling panel (AID 1172); details: HepG2 viability, higher = more signal; also: test concentration not given here
[12] = budding yeast growth changes without added modifier – OD600, strain BY4716, 24 h, basal condition, primary screen (AID 1173); details: S. cerevisiae BY4716 growth, OD600, 24 h; higher = more signal, called active from +8 up or from −8 down
[13] = viability profiling in MM1S myeloma cells – cell-based, resazurin fluorescence, basal, 24 h, PK04 Diversity Set, profiling panel (AID 1174); details: higher = more signal, called active from +8 up or from −8 down; also: test concentration not given here
[14] = molecular target: Dihydroorotate dehydrogenase (quinone), mitochondrial (Plasmodium falciparum (isolate 3D7)) (UniProt Q08210); assay: inhibition of P. falciparum DHODH – biochemical, C-terminal His tag, absorbance 600 nm, primary screen (AID 1175); details: PfDHODH enzyme, DCIP absorbance 600 nm; higher = more signal, called active from +8 up or from −8 down;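 also: recombinant parasite enzyme with a five histidine tag at its C terminus; test concentration not given here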
[15] = inhibition of PAO1 biofilm formation – strain PAO1, LB-PBS medium, absorbance 600 nm, primary screen (AID 1176); also: test concentration not given here; details: P. aeruginosa PAO1 growth/biofilm, A600, 12 h; higher = more signal
[16] = growth modulation of vineyard yeast isolate – strain RM11-1a, OD600, basal, 24 h, primary screen (AID 1177);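 also: cultures grown under basal conditions with no added stressor; test concentration not given here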; details: S. cerevisiae RM11-1a growth, OD600, 24 h; higher = more signal, called active from +8 up or from −8 down
[17] = growth of efflux-deficient E. coli DRC39 – strain DRC39, OD650, 24 h, E. coli filamentation inducers, primary screen (AID 1178);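 also: growth measured as culture turbidity by optical density at 650 nm; test concentration not given here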; details: E. coli DRC39 acrAB, higher = more signal, called active from +8 up or from −8 down
[18] = growth of efflux-deficient E. coli DRC39 – strain DRC39, OD650, 48 h, E. coli filamentation inducers, primary screen (AID 1179);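 also: screen aims at cell division blockers that make cells filament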; details: E. coli DRC39 delta-acrAB growth, higher = more signal, called active from +8 up or from −8 down
[19] = viability profiling in RPMI8226 myeloma cells – cell-based, resazurin fluorescence, basal, 24 h, PK04 Diversity Set, profiling panel (AID 1180); details: higher = more signal;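 also: RPMI8826 multiple myeloma cell line at 5000 cells per well; test concentration not given here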
[20] = molecular target: E3 ubiquitin-protein ligase XIAP (Homo sapiens) (UniProt P98170); assay: small molecules binding XIAP protein – biophysical, small-molecule microarray, fluorescence 635 nm, primary screen (AID 1181); details: higher = more signal;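 also: score merges 667 nm emission and signal to noise over triplicate slides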
Chain of E3 ubiquitin-protein ligase XIAP (Homo sapiens) (P98170 whole entry, looked up): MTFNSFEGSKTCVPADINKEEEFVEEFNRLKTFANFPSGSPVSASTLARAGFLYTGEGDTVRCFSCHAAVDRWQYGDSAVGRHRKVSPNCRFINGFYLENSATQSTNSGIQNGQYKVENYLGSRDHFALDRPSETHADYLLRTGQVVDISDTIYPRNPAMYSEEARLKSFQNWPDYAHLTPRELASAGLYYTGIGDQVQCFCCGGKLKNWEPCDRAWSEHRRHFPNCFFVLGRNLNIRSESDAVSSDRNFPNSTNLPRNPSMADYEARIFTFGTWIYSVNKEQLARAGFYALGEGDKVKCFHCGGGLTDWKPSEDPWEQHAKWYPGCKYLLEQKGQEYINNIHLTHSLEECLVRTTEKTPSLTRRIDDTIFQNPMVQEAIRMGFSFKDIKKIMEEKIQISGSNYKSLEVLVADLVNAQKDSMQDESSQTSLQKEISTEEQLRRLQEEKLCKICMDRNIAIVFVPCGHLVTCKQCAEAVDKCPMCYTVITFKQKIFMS

Chain of Dihydroorotate dehydrogenase (quinone), mitochondrial (Plasmodium falciparum (isolate 3D7)) (Q08210 whole entry, looked up): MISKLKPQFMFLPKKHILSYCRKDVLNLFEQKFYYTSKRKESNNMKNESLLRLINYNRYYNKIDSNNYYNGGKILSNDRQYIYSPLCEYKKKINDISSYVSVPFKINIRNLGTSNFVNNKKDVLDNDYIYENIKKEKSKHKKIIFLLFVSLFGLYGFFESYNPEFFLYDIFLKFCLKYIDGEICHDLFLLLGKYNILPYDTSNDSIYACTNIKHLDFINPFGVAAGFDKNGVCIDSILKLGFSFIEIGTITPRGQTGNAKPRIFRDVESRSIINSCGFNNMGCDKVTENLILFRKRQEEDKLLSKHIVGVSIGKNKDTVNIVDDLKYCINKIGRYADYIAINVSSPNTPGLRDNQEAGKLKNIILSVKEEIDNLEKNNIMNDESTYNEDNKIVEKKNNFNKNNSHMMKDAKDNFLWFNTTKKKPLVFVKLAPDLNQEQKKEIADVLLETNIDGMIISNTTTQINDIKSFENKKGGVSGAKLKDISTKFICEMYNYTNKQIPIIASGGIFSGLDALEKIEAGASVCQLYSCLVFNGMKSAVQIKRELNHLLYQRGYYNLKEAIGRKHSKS

| SMILES | z-score [1] | z-score [2] | z-score [3] | z-score [4] | z-score [5] | z-score [6] | z-score [7] | z-score [8] | z-score [9] | z-score [10] | z-score [11] | z-score [12] | z-score [13] | composite z-score [14] | z-score [15] | z-score [16] | z-score [17] | z-score [18] | z-score [19] | composite z-score [20] |
| --- | --- | --- | --- | --- | --- | --- | --- | --- | --- | --- | --- | --- | --- | --- | --- | --- | --- | --- | --- | --- |
| COc1ccc(C#Cc2ccc3c(c2)[C@]2(C(=O)N3)[C@H](c3ccc(OCCO)cc3)N3[C@H](c4ccccc4)[C@H](c4ccccc4)OC(=O)[C@H]3[C@@H]2C(=O)N2CCc3cc(OC)c(OC)cc3C2)cc1 | 0.0926 | 0.485 | 0.477 | -1.25 | 0.343 | 0.37 | 3.73 (inactive) | -1.23 | -1.49 | -0.0906 (inactive) | 0.36 | 2.06 (inactive) | -0.224 (inactive) | -1.84 (inactive) | 2.68 (inactive) | 2.33 (inactive) | -0.479 (inactive) | -0.324 (inactive) | 0.0844 | 0.107 |
| Cc1ccc(F)cc1S(=O)(=O)N[C@@H]1CCN(Cc2cccc3[nH]ccc23)C1 | 0.139 | -0.658 | -0.415 | -1.14 | -0.864 | 0.0617 | -0.65 (inactive) | 0.263 | -0.161 | -0.398 (inactive) | -0.921 | -2.03 (inactive) | -0.182 (inactive) | 0.31 (inactive) | 0.343 (inactive) | -0.367 (inactive) | -0.429 (inactive) | -1.32 (inactive) | -0.504 | -0.02 |
| CCCC=C(CCC)[C@@H](NC(=O)CCc1ccccc1)c1ccc(C(F)(F)F)cc1 | -0.894 | -0.265 | -0.481 | -1.2 | -2.01 | 2.18 | -0.933 (inactive) | -0.0403 | -0.774 | 0.569 (inactive) | 0.561 | -0.357 (inactive) | -0.407 (inactive) | -1.39 (inactive) | 0.0944 (inactive) | 0.439 (inactive) | 0.0152 (inactive) | -0.0054 (inactive) | -0.581 | 0.0734 |
| NC(=O)[C@@H]1[C@H]2C(=O)O[C@H](c3ccccc3)[C@H](c3ccccc3)N2[C@H](c2ccc(OCCO)cc2)[C@@]12C(=O)Nc1ccc(C#CCCO)cc12 | -0.0173 | -0.387 | 1.17 | -0.929 | 0.698 | -0.704 | -0.391 (inactive) | -0.323 | -0.939 | -0.65 (inactive) | -0.632 | -0.349 (inactive) | -0.729 (inactive) | -1.26 (inactive) | 1.42 (inactive) | 1.27 (inactive) | 0.544 (inactive) | 0.721 (inactive) | -0.83 | 0.216 |
| CC(C)C[C@@H]1NC(=O)[C@H]2C[C@@H](C(=O)NCCCCCN)[C@@H](c3cccc(OCCO)c3)N2C1=O | 0.779 | 0.57 | 1.3 | 0.64 | -0.0687 | 1.07 | 0.97 (inactive) | -0.336 | -0.16 | 0.11 (inactive) | -0.604 | -0.122 (inactive) | -0.178 (inactive) | -1.36 (inactive) | -0.0491 (inactive) | -2.46 (inactive) | 1.06 (inactive) | 1.61 (inactive) | 0.138 | -0.198 |
| CCCCCCCCCCC(O)C1C=CC2C(=O)N(C)C(=O)C2N1Nc1cc(OC)c(OC)c(OC)c1 (stereo not given) | -2.12 | -0.555 | -3.26 | -3.8 | -4.07 | -0.993 | 0.485 (inactive) | -0.913 | -2.12 | -1.38 (inactive) | -2.36 | -1.36 (inactive) | -3.17 (inactive) | -1.3 (inactive) | 0.971 (inactive) | 0.439 (inactive) | -0.875 (inactive) | -1.12 (inactive) | -3.54 | -0.182 |
| COCCCNC(=O)[C@@]1(c2ccc([N+](=O)[O-])cc2)CC(=O)N(C(C)C)[C@@H]1c1ccc(CO)cc1 | 1.12 | 1.22 | 0.603 | 0.105 | 0.243 | -0.0251 | -0.612 (inactive) | -0.795 | -1.28 | 0.985 (inactive) | 0.145 | -0.569 (inactive) | 0.879 (inactive) | -0.499 (inactive) | 0.0561 (inactive) | -0.203 (inactive) | 0.0472 (inactive) | -0.0495 (inactive) | 1.24 | 0.0223 |
| COc1cc(NN2C(C(O)C3CCCCC3)C=CC3C(=O)N(c4ccccc4)C(=O)C32)cc(OC)c1OC (stereo not given) | -0.278 | 0.0809 | 0.736 | -0.434 | -1.8 | -1.08 | 0.0506 (inactive) | -0.741 | 0.439 | -1.37 (inactive) | -1.64 | 1.2 (inactive) | -1.62 (inactive) | -0.0779 (inactive) | 0.698 (inactive) | 0.135 (inactive) | -0.0089 (inactive) | -0.545 (inactive) | -1.67 | 0.337 |
